Assay results reported in PubChem BioAssay AID492998 (Southern Research Specialized Biocontainment Screening …, 2010).
About 550 (24%) of roughly 2,300 compounds were called active. The rule behind the calls is not given here. The list is a sample of the results. Measured potencies and affinities stand elsewhere.

test: Vero E6 cell cytotoxicity, dose response, cytotoxicity control for non-replicating M. tuberculosis project, secondary assay (AID 492998); conditions: series mostly up to 20 µM; viability: at the top concentration;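 note: 100% = vehicle-treated cells and 0% = background wells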

Which “viability” value does the source give for `S=c1[nH]c2ccccc2o1` here?
Its value is 97.2% (inactive).

With `CCOc1ccc(OC(=O)c2ccc3c(=O)n4c(nc3c2)CCC4)cc1` as the compound, how does the “viability” value read?
Its value is 100% (inactive).

Which “viability” value does the source give for `O=Cc1c(NCc2ccco2)nc2ccccn2c1=O` here?
The value was 97.9% (inactive).

With `CC(C)Oc1ccc(CNC(=O)Oc2ccccc2)cc1` as the compound, how does the “viability” value read?
The value was 90.1% (inactive).

Which “viability” value does the source give for `CCCOc1ccc(N2CC(C(=O)Nc3ccccc3F)CC2=O)cc1` (configuration not stated) here?
Its value is 101% (inactive).

With `CCOC(=O)Cn1c2ccc(F)cc2c2nc(C)sc21` as the compound, how does the “viability” value read?
Its value is 108% (inactive).

For `Cc1cccc(NC(=O)c2cc3ccccc3o2)c1`, which “viability” value is on record?
The value was 96.6% (inactive).

Which “viability” value does the source give for `CC(C)(C)NC(=O)C(=O)NNC(=O)c1ccc(C(C)(C)C)cc1` here?
The value was 83.8% (inactive).

With `CCOC(=O)c1nc2sc3c(c2c(=O)[nH]1)CCC(C)C3` (configuration not stated) as the compound, how does the “viability” value read?
The value was 100% (inactive).

Which “viability” value does the source give for `O=C(CCN1C(=O)S/C(=C\c2ccc(F)cc2)C1=O)Nc1ccc(C(=O)O)c(O)c1` here?
Its value is 91.7% (inactive).

With `COc1ccc(OCC(=O)Nc2ccc(N3CCN(C(=O)c4ccco4)CC3)cc2)cc1` as the compound, how does the “viability” value read?
The value was 112% (inactive).

With `CC(=O)c1cccc(NC(=O)C2COc3ccccc3O2)c1` (configuration not stated) as the compound, how does the “viability” value read?
Its value is 101% (inactive).

Which “viability” value does the source give for `Cc1ccc(CNCc2cc(Cl)ccc2O)cc1` here?
The value was 90% (inactive).

For `O=C(CCCOc1ccccc1)OCn1nnc2ccccc2c1=O`, which “viability” value is on record?
The value was 101% (inactive).

For `O=C(NCc1ccccc1)c1cc2ccccc2oc1=O`, which “viability” value is on record?
Its value is 104% (inactive).

With `CCC/C(=N\NC(=O)c1ccco1)c1ccc(Cl)s1` as the compound, how does the “viability” value read?
Its value is 82.4% (inactive).

For `O=C(Nc1nccs1)c1ccc(Br)cc1`, which “viability” value is on record?
Its value is 96.5% (inactive).

With `C/C(=C\C(=O)c1ccc(Br)cc1)NNC(=O)c1ccccc1` as the compound, how does the “viability” value read?
The value was 77.2% (inactive).

For `COc1cc(C=O)ccc1OCCCCOc1ccccc1[N+](=O)[O-]`, which “viability” value is on record?
The value was 98.1% (inactive).

With `CCOC(=O)c1cc(-c2c(Cl)cccc2Cl)no1` as the compound, how does the “viability” value read?
The value was 109% (inactive).

Which “viability” value does the source give for `O=C(O)CCCCCN1C(=O)CSC1=S` here?
The value was 94.7% (inactive).

Which “viability” value does the source give for `O=C(O)c1ccc(CN2C(=O)CSC2=S)cc1` here?
The value was 92.6% (inactive).

For `COc1ccc(CN=C2NN=C(c3ccc(Cl)cc3)CS2)cc1`, which “viability” value is on record?
Its value is 86.2% (inactive).

Which “viability” value does the source give for `c1ccc(Cn2c(SCCN3CCOCC3)nnc2-c2cccnc2)cc1` here?
Its value is 92.9% (inactive).

With `O=C1NC(Cc2c[nH]c3ccccc23)C(=O)N1CCOc1ccccc1` (configuration not stated) as the compound, how does the “viability” value read?
The value was 91.7% (inactive).

Which “viability” value does the source give for `CCOc1ccc(/C=N/OCC(=O)Nc2ccc3c(c2)OCO3)cc1` here?
The value was 113% (inactive).

With `COc1cccc(OCC(=O)NNC(=O)c2cccs2)c1` as the compound, how does the “viability” value read?
Its value is 90.7% (inactive).

With `CCC(=O)N/N=C/c1ccc(-c2ccc(Cl)cc2)o1` as the compound, how does the “viability” value read?
The value was 75.8% (inactive).

Which “viability” value does the source give for `Cc1ccc(CO/N=C/c2c(O)cc(C)oc2=O)cc1` here?
Its value is 105% (inactive).

With `Cc1ccc(NC(=O)C2COc3ccccc3O2)nc1` (configuration not stated) as the compound, how does the “viability” value read?
The value was 107% (inactive).

With `O=C1NC(=S)S/C1=C\c1ccc(SCc2ccco2)o1` as the compound, how does the “viability” value read?
Its value is 74.8% (inactive).

Which “viability” value does the source give for `O=C(C/C=N\OCc1ccc([N+](=O)[O-])cc1)Nc1ccccc1` here?
Its value is 104% (inactive).

For `C/C(=N\Nc1nc2ccccc2[nH]1)c1ccc(N2CCOCC2)cc1`, which “viability” value is on record?
The value was 80.6% (inactive).

For `CCCc1cc(=O)n2[nH]c(C)c(-c3ccccc3)c2n1`, which “viability” value is on record?
Its value is 103% (inactive).

Which “viability” value does the source give for `CC(C)[C@H](NC(=O)c1ccc(Br)cc1)C(=O)NC1CCCCC1` here?
Its value is 87.5% (inactive).

For `O=C(c1cc([N+](=O)[O-])cc([N+](=O)[O-])c1)N(Cc1nnc(-c2ccccc2Cl)o1)C1CC1`, which “viability” value is on record?
The value was 80% (inactive).

Which “viability” value does the source give for `CC(=O)N1CCN(C(=O)CC2OC(=O)c3ccccc32)CC1` (configuration not stated) here?
Its value is 113% (inactive).

For `Cc1c(Cl)cccc1-c1ccc(CNCc2ccccn2)o1`, which “viability” value is on record?
The value was 89.1% (inactive).

Which “viability” value does the source give for `Cc1ccsc1C(=O)OCC(=O)NCCC1=CCCCC1` here?
Its value is 101% (inactive).

With `COCCn1c(C)cc(C(=O)COC(=O)c2ccc(Br)o2)c1C` as the compound, how does the “viability” value read?
Its value is 99.9% (inactive).

With `COc1cc(/C=C2/C(=O)NN(c3cccc(F)c3)C2=O)ccc1OC(=O)c1ccco1` as the compound, how does the “viability” value read?
The value was 111% (inactive).

For `CC(C)(C)OC(=O)N/N=C\c1ccc([N+](=O)[O-])s1`, which “viability” value is on record?
Its value is 104% (inactive).

For `O=C(Nc1ccc(Cl)c(Cl)c1)O/N=C/c1ccncc1`, which “viability” value is on record?
Its value is 93% (inactive).

With `CCCCN(C/C=C/c1ccccc1OC)Cc1ccccc1` as the compound, how does the “viability” value read?
Its value is 106% (inactive).

Which “viability” value does the source give for `CCCOC(=O)c1ccc(NC(=O)c2ccc(Br)o2)cc1` here?
The value was 94.9% (inactive).

For `COc1ccc(-c2nc(C=O)cs2)cc1`, which “viability” value is on record?
Its value is 96.4% (inactive).

With `Cc1cccc(NC(=O)COc2ccc(Br)cc2)n1` as the compound, how does the “viability” value read?
The value was 98.3% (inactive).

With `COc1cccc(NC(=O)c2cc3ccccc3oc2=O)c1` as the compound, how does the “viability” value read?
The value was 82.3% (inactive).

For `Cc1ccc(C(=O)c2cncc(Br)c2)cc1`, which “viability” value is on record?
The value was 102% (inactive).

With `CC(=O)Oc1ccc(/C=C2\N=C(C3CCCCC3)OC2=O)cc1` as the compound, how does the “viability” value read?
Its value is 97.5% (inactive).

Which “viability” value does the source give for `CCCCOc1ccc(-c2nnn(C(C)C(=O)OCC)n2)cc1` (configuration not stated) here?
Its value is 98.4% (inactive).

For `Clc1ccc(N=c2ssnc2Cl)nc1`, which “viability” value is on record?
The value was 103% (inactive).

With `Cc1ccccc1N1CCN(Cc2ccc([N+](=O)[O-])o2)CC1` as the compound, how does the “viability” value read?
The value was 103% (inactive).

Which “viability” value does the source give for `COc1ccccc1N1CCN(C(=O)c2ccc([N+](=O)[O-])s2)CC1` here?
The value was 80.3% (inactive).

With `O=[N+]([O-])c1ccc(CN2CCN(c3ccccc3Cl)CC2)o1` as the compound, how does the “viability” value read?
Its value is 117% (inactive).

With `O=C(c1ccc([N+](=O)[O-])s1)N1CCN(c2cccc(Cl)c2)CC1` as the compound, how does the “viability” value read?
Its value is 74.3% (inactive).

Which “viability” value does the source give for `CCOC(=O)COc1ccc2c(=O)c(-c3ccccc3OC)coc2c1` here?
Its value is 111% (inactive).

For `COc1ccc(OCCOC(=O)CCS(=O)(=O)c2ccc(C)cc2)cc1`, which “viability” value is on record?
Its value is 90.1% (inactive).

Which “viability” value does the source give for `C=CCN(CC=C)CC(=O)Nc1ccc(S(N)(=O)=O)cc1` here?
The value was 92.4% (inactive).

Which “viability” value does the source give for `O=C1N/C(=N\c2ccccn2)SC1Cc1ccc(Cl)cc1` (configuration not stated) here?
Its value is 100% (inactive).

For `COc1ccc(OCCSc2nnc(Cc3cccc4ccccc34)n2N)cc1`, which “viability” value is on record?
The value was 97.8% (inactive).

With `CC1=CC2=NC(=O)/C(=C\c3ccc(OC(=O)c4ccco4)cc3)C(=N)N2O1` as the compound, how does the “viability” value read?
The value was 90.3% (inactive).

Which “viability” value does the source give for `Cn1[nH]c(-c2ccccc2)c(/C=N/O)c1=O` here?
The value was 103% (inactive).

With `CS/C(Nc1cc(Cl)ccc1Cl)=C(/C#N)C(=O)c1ccco1` as the compound, how does the “viability” value read?
Its value is 96.5% (inactive).

Which “viability” value does the source give for `COc1ccc(N2C(=O)C(F)(F)C2c2cccc(F)c2)cc1` (configuration not stated) here?
Its value is 99.5% (inactive).

Which “viability” value does the source give for `O=C(NN=C(Cc1ccccc1)Cc1ccccc1)c1ccncc1` here?
The value was 107% (inactive).

Which “viability” value does the source give for `O=C(N/N=C/C=C/c1ccccc1)c1ccncc1` here?
Its value is 103% (inactive).

For `O=C(CN1CCN(c2ccccc2)CC1)Nc1nnc(-c2ccccc2)s1`, which “viability” value is on record?
The value was 97.5% (inactive).

Which “viability” value does the source give for `Cc1ccc(C(=O)COC(=O)c2cccs2)cc1` here?
Its value is 97.8% (inactive).

With `CCCCCn1nnc2c(=O)oc3ccccc3c21` as the compound, how does the “viability” value read?
The value was 104% (inactive).

With `CCOc1ccc(NCC(=O)c2ccc(C)cc2)cc1` as the compound, how does the “viability” value read?
Its value is 96.1% (inactive).

Which “viability” value does the source give for `CCc1ccc(C2=C/C(=C/c3cccnc3)C(=O)O2)cc1` here?
The value was 105% (inactive).

Which “viability” value does the source give for `O=C(NN=C1C2CC3CC1CC(Cl)(C3)C2)c1cccs1` here?
The value was 101% (inactive).

With `CC(C)(C)c1ccc(NC(=O)COc2ccc(-n3ccnc3)cc2)cc1` as the compound, how does the “viability” value read?
Its value is 80.3% (inactive).

For `Cn1c(-c2cccc([N+](=O)[O-])c2)cnc1NCc1cccc(F)c1`, which “viability” value is on record?
Its value is 95.4% (inactive).

Which “viability” value does the source give for `Cc1ccc(C)c(NC(=O)c2cc([N+](=O)[O-])cc([N+](=O)[O-])c2)c1` here?
Its value is 97.9% (inactive).

Which “viability” value does the source give for `Cc1cc(Cl)ccc1OC(C)C(=O)Nc1ccc([N+](=O)[O-])cn1` (configuration not stated) here?
The value was 101% (inactive).
